# Source: PubChem BioAssay
# Shown are actives, neighbours in structure and some others; about 1.6% of the full set was active somewhere.
# PREPL inh: PREPL enzyme inhibitors, primary screen, biochemical, fluorescence polarization; inhibition, % at 5.96 µM; actives 0.68% (n = 320,000); recombinant PREPL, fluorescence polarization activity-based probe; in the data active means inhibition above about 43%;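 further: 0% = enzyme with DMSO and 100% = wells lacking enzyme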
# MEX-5 binding: MEX-5 zinc finger RNA-binding disruptors – biochemical, C. elegans, fluorescence polarization, MLPCN library, primary screen. MEX-5/FITC-TCR2 RNA binding; hits give low values. Zinc finger protein mex-5 (Caenorhabditis elegans), Q9XUB2. actives 0.38% (n = 300,000). activity score (negative = inhibition of binding), % at 10 µM. AID 1832, 2009;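 active means inhibition past about -25% in most replicates, and total fluorescence under double the plate's negative control median, limit read from the data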;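 further: 0% = DMSO and -100% = 5 µM competing unlabeled TCR2 RNA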
# Fam108B counter: mouse Fam108B serine hydrolase inhibitors, primary screen, counter-screen for RBBP9 inhibitor project, biochemical, fluorescence polarization; recombinant Fam108B, FP-Rh probe fluorescence polarization; inhibition, % at 9.51 µM; actives 0.33% (n = 300,000); AID 1947, 2009;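 active means inhibition above the screen mean inhibition plus 3 SD, computed separately per campaign, cut at about 18% in these data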;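 further: inhibitors lower polarization as less probe binds the enzyme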
# LYPLA2 counter: LYPLA2 inhibitors, primary screen, counter-screen for PME1 inhibitor project, biochemical, fluorescence polarization, FP-Rh probe ABPP | recombinant LYPLA2 | inhibition, % at 5.9 µM | actives 0.38% (n = 320,000);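 active means inhibition above the screen-wide mean plus 3 SD, limit set per campaign, cut at about 26% in these data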;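 further: 0% = LYPLA2 with DMSO and 100% = wells lacking LYPLA2 enzyme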
# PME-1 primary: PME-1 inhibitors via competitive probe labeling, primary screen, biochemical, fluorescence polarization, FP-Rh probe, HTS. Protein phosphatase methylesterase 1 (Homo sapiens), Q9Y570. recombinant PME-1. inhibition, % at 5.9 µM. actives 0.53% (n = 320,000). AID 2130, 2009;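 active means inhibition above the campaign mean of all compounds plus 3 SD, cut at about 26% in these data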;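 further: competitive labeling of PME-1 active site by serine hydrolase directed probe; 0% = PME-1 with DMSO and 100% = wells lacking PME-1 enzyme; inhibitors block probe labeling so polarization falls and inhibition rises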
# LYPLA1 counter: LYPLA1 inhibitors, primary screen, counter-screen for PME1 inhibitor project, biochemical, fluorescence polarization, FP-Rh probe ABPP; Acyl-protein thioesterase 1 (Homo sapiens), O75608; recombinant LYPLA1; actives 0.16% (n = 320,000); inhibition, % at 5.9 µM;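 active means inhibition above the mean of all tested compounds plus 3 SD, set per campaign, cut at about 14% in these data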;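 further: inhibitors block serine hydrolase probe labeling of LYPLA1 so polarization falls; 0% = enzyme with DMSO and 100% = wells lacking LYPLA1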
# Target sequence (O75608 whole entry, looked up): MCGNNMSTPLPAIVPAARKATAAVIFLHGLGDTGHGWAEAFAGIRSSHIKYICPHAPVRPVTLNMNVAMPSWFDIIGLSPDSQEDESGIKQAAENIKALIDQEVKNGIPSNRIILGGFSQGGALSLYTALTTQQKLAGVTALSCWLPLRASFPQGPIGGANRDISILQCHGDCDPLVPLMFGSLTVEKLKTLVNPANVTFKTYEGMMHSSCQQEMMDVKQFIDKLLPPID
# Numbers without * were called inactive; nt = not tested or not shown.
SMILES,PREPL inh,MEX-5 binding,Fam108B counter,LYPLA2 counter,PME-1 primary,LYPLA1 counter
Cc1ccc(C2C=C(c3ccccc3OC(F)F)Nc3ncnn32)cc1 (stereo not drawn),1,1,-4,-2,0,-6
CC(/C=C/c1ccco1)=N\NC(=O)c1cccnc1,15,0,1,-4,1,2
COc1cc(C(C)=O)ccc1OCC(=O)NC(=O)Nc1ccc(C)cc1C,9,nt,nt,nt,nt,nt
CC1CCCC(NC(=O)COC(=O)c2cc(S(=O)(=O)N3CCOCC3)ccc2F)C1C (stereo not drawn),-5,nt,nt,-2,-1,-3
Cc1[nH][nH]c(=O)c1N=Nc1ccc(S(N)(=O)=O)cc1,3,-59*,-3,-1,3,1
COc1cc(/C=N/Nc2nc(=O)[nH]nc2C)cc([N+](=O)[O-])c1O,-32,-79*,2,1,4,-1
COc1ccc2[nH]c(=O)c(-c3noc(-c4ccccc4)n3)cc2c1,-15,0,-1,0,49*,-1
CN(C(=O)COC(=O)c1ccc([N+](=O)[O-])cc1N)c1ccccc1,6,29,-5,0,0,-4
N#C/C(=N\Nc1ccc(Cl)c(Cl)c1)C(=O)C1CC1,4,-1,8,12,34*,11
Cc1ccc([N+](=O)[O-])cc1S(=O)(=O)Nc1ccc(O)c(Sc2ncn[nH]2)c1,11,-40*,2,-1,9,-1
Cc1ccc(NC(=O)C[n+]2cc(-c3ccc(C)cc3)n3c2CCC3)cc1,15,nt,0,3,3,2
CCN(CC)Cc1cc(O)c(CN(CC)CC)cc1O,nt,-39*,nt,nt,nt,nt
CNC(=O)NC(=S)NC(=O)c1ccc(OC)cc1,-4,2,6,3,1,4
CC(C)NC(=O)c1ccccc1NC(=O)c1ccccc1N(C)S(C)(=O)=O,8,-2,1,1,-6,-5
Cc1cc(C)n(Cc2ccc(C(=O)O)cc2)n1,6,0,3,2,2,0
Oc1ccc(/C=N/NC(=S)Nc2cccnc2)cc1O,43,-45*,10,-8,12,-9
O=C(C1=NN(c2ccccc2)C2C(=O)N(c3ccccc3)C(=O)C12)c1ccccc1 (stereo not drawn),13,-37*,-4,3,-4,-2
O=C(CSc1nc2cc(Cl)ccc2o1)Nc1ccc(N2CCOCC2)cc1,11,-1,-1,5,10,2
CCOC(=O)c1cc2c(=O)n3ccccc3nc2n(C(C)C)c1=NC(=O)c1ccncc1,-2,-32*,3,-9,1,-4
COc1ccc(CCN(Cc2cccs2)S(=O)(=O)c2ccc(C(=O)O)cc2)cc1OC,3,3,7,-1,3,-6
CC1COc2ccccc2N1C(=O)c1ccccc1Cl (stereo not drawn),-3,0,0,10,-4,0
Nc1c(C(=O)Nc2nc3ccccc3s2)sc2nc(-c3cccs3)ccc12,10,-46*,8,-6,34*,-13
Cc1noc(/C=C/N(C)C)c1S(=O)(=O)N1CCC(C(=O)O)CC1,-2,-30*,3,-3,-2,-2
Cc1ccc(NC(=S)NNc2ccc([N+](=O)[O-])cc2S(=O)(=O)Nc2ccccc2C(=O)O)cc1C,17,-10,9,-5,48*,-8
COc1ccc(CC(=O)N/N=C/c2ccc(Cl)s2)cc1OC,5,-1,-1,4,-8,-1
O=C(N/N=C/c1ccc(-c2ccccc2[N+](=O)[O-])o1)c1cccnc1,11,-9,4,6,4,3
Cc1csc2nc(CNC(=O)C3CC=CCC3C(=O)O)cn12 (stereo not drawn),9,4,4,2,-8,3
O=C(O)c1ccc(Cl)c2c1C1C=CCC1C(c1ccccn1)N2 (stereo not drawn),3,-68*,7,3,-7,2
O=c1nc(/C=C/c2cc([N+](=O)[O-])ccc2Cl)cc(C(F)(F)F)[nH]1,8,-2,8,5,27*,-2
